High-throughput results as filed in PubChem BioAssay.
VDR inh: blocks the human vitamin D receptor. Potency, µM, inactives show max response, negative = inhibition, most hits filed as inhibitors. AID 504847. 0.93% of 400,000 active. VDR-SRC2-3 peptide fluorescence polarization, 2 h; further: potency means the concentration at half of the fitted maximal effect
Target sequence (P11473 whole entry, looked up): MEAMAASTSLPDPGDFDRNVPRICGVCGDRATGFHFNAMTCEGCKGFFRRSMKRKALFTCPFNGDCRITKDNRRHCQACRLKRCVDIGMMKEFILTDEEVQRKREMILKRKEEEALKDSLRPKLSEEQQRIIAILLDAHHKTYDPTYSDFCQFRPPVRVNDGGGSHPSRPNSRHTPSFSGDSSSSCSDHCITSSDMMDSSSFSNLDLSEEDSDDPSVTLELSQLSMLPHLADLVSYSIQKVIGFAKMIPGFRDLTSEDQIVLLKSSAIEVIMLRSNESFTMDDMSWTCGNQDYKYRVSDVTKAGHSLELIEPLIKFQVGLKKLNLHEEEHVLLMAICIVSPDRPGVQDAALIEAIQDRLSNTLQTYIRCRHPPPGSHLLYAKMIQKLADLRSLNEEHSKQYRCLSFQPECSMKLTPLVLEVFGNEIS
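After 23 nl compound addition and a short centrifugation, plates sat for 2 hours at ambient temperature; polarization of fluorescence then indicated loss of VDR binding to peptide SRC2-3.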
USP2a block: blocks human ubiquitin-specific protease USP2a; O75604; USP2 core, Ub-CHOP2 coupled fluorogenic reporter, 485/531; Potency, µM (titrated, usually from 38.3 µM), for inactives: top-dose activity change, negative = inhibition, most hits filed as inhibitors; 0.01% of 330,000 active;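 further: potency means the concentration at half of the fitted maximal effect; plate controls were DMSO wells for no effect and full inhibition by NEM control for full effect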
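USP2 core (10nM final) preincubated 30min RT with compound in 20mM Tris-HCl pH 8.0, 2mM CaCl2, 2mM beta-mercaptoethanol, 0.05% CHAPS; 25nM Ub-CHOP2 plus 25nM reporter substrate added, fluorescence (Ex485/Em531) read after 60min.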
GALK inh: inhibitors of human galactokinase; 0.007% of 270,000 active; Purified GALK, Kinase-Glo residual ATP luminescence; Potency, µM (top dose mostly 57.5 µM), without a hit: at the top dose activity change, negative = inhibition, hits mostly inhibitors; further: potency means the concentration at half of the fitted maximal effect
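Kinase-Glo Plus luminescence measured ATP left after a 1 h room-temperature reaction. The reaction used 5 nM GALK, 100 uM galactose and 35 uM ATP at pH 8.0 (20 mM HEPES, 5 mM MgCl2, 60 mM NaCl, 1 mM DTT, 0.01% BSA).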
USP1 inh: USP1/UAF1 (human) deubiquitinase inhibition. O94782. recombinant USP1/UAF1, Ub-Rhodamine cleavage fluorescence. Potency, µM (series often up to 57.1 µM), inactives show top-dose activity change, negative = inhibition, actives largely listed as inhibitors. 0.23% of 390,000 active; further: potency means the concentration at half of the fitted maximal effect; nearly all actives have a fitted effect of over 60% in size
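Step one: compound is pinned into 1nM USP1/UAF1 in HEPES pH 7.8 buffer with TCEP. Step two: 15 min room-temperature incubation. Step three: Ub-Rho (150nM final) starts cleavage, tracked by fluorescence over six one-minute reads.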
PLK1 PBD block: PLK1 (human) polo-box domain binding inhibition; P53350; Plk1 PBD binding of FITC phosphopeptide, fluorescence polarization; Potency, µM, for inactives: max response, negative = inhibition, hits mostly inhibitors; 2.8% of 360,000 active; AID 720504; further: potency means the concentration at half of the fitted maximal effect; series mostly up to about 57 µM; nearly all actives have a fitted effect of over 65% in size
FBPA coupling cs: inhibits coupling enzyme system, counter-screen for aldolase hits | activity change, negative = inhibition, % at 58.2 µM, hits read low | AID 2472 | coupling enzyme system counterscreen, AmpLite Red fluorescence | 0.67% of 290,000 active; in the data active means activity change below about -30%
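Fluorescence at 525 nm excitation and 598 nm emission measured inhibition of the coupled detection system without aldolase. Compounds (at 57.5 uM final) were preincubated 10 min at room temperature with coupling enzyme reagent before a 20 min substrate/AmpLite Red step.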
Starred values were filed as active, the others as inactive; ? = inconclusive; nt = not tested or not shown; ! = not confirmed by another sample. Shown are actives, neighbours in structure and some others; about 3.2% of the full set was active somewhere. Unless noted, the call rests on the fitted dose curve; in most records, active means well fitted curve in the direction sought with a large enough effect; inconclusive means small, poorly fitted or top-dose-only effect, or another doubt; inactive means no such curve, though single readings can be large; an effect the other way counts as inactive or inconclusive. Unless noted, on the % scale 0 is the no-effect control and ±100 the full control effect.

SMILES	VDR inh	USP2a block	GALK inh	USP1 inh	PLK1 PBD block	FBPA coupling cs
CN(C)c1ccc(C(c2nnnn2C(C)(C)C)N2CCc3ccccc3C2)cc1 (stereo unspecified)	nt	3%	4%	nt	nt	1
O=C(Nc1ccc2c(c1)CCC2)c1c(F)cccc1Cl	-6%	3%	7%	-8%	-14%	-7
Cc1ccc(N(CC(=O)N/N=C/c2cccc(Br)c2)S(C)(=O)=O)cc1	17%	-1%	0%	-11%	-9%	-31*
CN(Cc1nccs1)C(=O)CC1C(=O)NCCN1Cc1ccc(-c2ccccc2)cc1 (stereo unspecified)	-15%	0%	0%	-24%	27µM*	-17
Nc1ccc(NC2C[C@@H](C(=O)O)NC2=O)cc1 (stereo partly specified)	1%	-1%	1%	-13%	-8%	-4
O=C(NNS(=O)(=O)c1ccccc1[N+](=O)[O-])c1cccnc1	?	0%	2%	-22%	27µM*	1
CCCSc1nnc(CSc2nc(C)cc(C)n2)n1C	-25%	-1%	6%	-2%	21µM*	-2
COc1ccc(CN2C(=O)[C@H]3Cc4c([nH]c5ccccc45)C(C)(C)N3C2=O)cc1	-15%	nt	nt	nt	nt	nt
CCOC(=O)Cn1nnnc1CN(Cc1ccc(OC)cc1)Cc1cc2cc(C)cc(C)c2[nH]c1=O	7%	0%	0%	2%	-8%	1
Cc1occc1C(=O)Nc1ccc(S(N)(=O)=O)cc1	?	-1%	2%	-21%	21µM*	-1
COc1cc(NCCCCCCN)c2ncccc2c1OC	-16%	nt	nt	8.9µM*	?	nt
OCCC1CN(Cc2c(O)ccc3ccccc23)CCN1CCc1ccccc1 (stereo unspecified)	?	1%	12%	-23%	24µM*	-38*
CCOc1ccccc1N(C)C(=O)c1ccc2c(=O)n3c(nc2c1)CCCCC3	-22%	0%	5%	-11%	24µM*	nt
CNC(=O)Cc1nc2ccccc2n1CC(=O)Nc1cc(C)cc(C)c1	-11%	2%	-2%	-8%	-6%	1
Cc1cc(C(=O)OCC(=O)Nc2ccc(F)c(F)c2F)c(C)o1	79µM*	2%	1%	-7%	?	2
COc1ccc(C(=S)N2CCN(c3ccccc3C)CC2)cc1OC	?	nt	nt	?	24µM*	nt
CN(C)c1ccc(C(=S)N2CCCCCC2)cc1	2%	2%	0%	-1%	?	-2
Cn1ccc(C(=O)Nc2sc3c(c2C#N)CCC3)n1	3%	1%	-4%	-26%	?	nt
CC(C)Cn1c(-c2ccc(Br)cc2)c[nH]c1=S	?	4%	-1%	-20%	17µM*	2
Cc1ccc(N2C(=O)[C@@H]3[C@H](C2=O)[C@H]2C=CC=NN2[C@@H]3C(=O)Nc2ccc(Cl)cc2)cc1	-20%	-12%	2%	-4%	?	-5
CC1CCN(CCCCOc2ccccc2F)CC1	?	1%	-5%	-17%	30µM*	-1
O=C(NNc1nc(-c2ccc(F)cc2)cs1)c1ccccc1	-9%	2%	6%	-19%	?	3
Nc1[nH]c(=O)[nH]c(=O)c1N=Cc1ccccc1	71µM*	nt	nt	-20%	?	nt
O=C(NCCc1c[nH]c2ccccc12)C(=O)NCC1OCCN1S(=O)(=O)c1ccc(Cl)cc1 (stereo unspecified)	4%	0%	nt	-26%	1%	-3
CCOc1ncccc1C(=O)N1CCN(c2cccc(C)c2C)CC1	-3%	2%	6%	1%	-17%	3
SMILES	VDR inh	USP2a block	GALK inh	USP1 inh	PLK1 PBD block	FBPA coupling cs
Cc1ccc(C2=NN(CC(=O)NCCN(CC(C)C)CC(C)C)C(=O)CC2)cc1	?	-2%	nt	-24%	1%	2
O=C(COC(=O)C1CCCCC1)Nc1ccccc1OC(F)F	?	0%	8%	-11%	3µM*	1
CCc1c(C)nc2ncnn2c1N1CCCC(C(=O)Nc2ccc(NC(C)=O)cc2)C1 (stereo unspecified)	-13%	2%	1%	0%	-1%	nt
Cc1nc2cc(C(=O)N3CCN(C)CC3)ccc2n1C	-7%	-4%	3%	-12%	3%	5
Cc1ccccc1N1CCN(CCCCN2C(=O)C3CCCN3C2=O)CC1 (stereo unspecified)	-3%	3%	2%	-4%	-9%	3
O=C(NCc1cccs1)N[C@@H](Cc1ccccc1)C(=O)O	6%	-1%	-2%	-5%	-5%	-2
NC(=O)C1CCN(C2=C(NS(=O)(=O)c3ccccc3)C(=O)c3ccccc3C2=O)CC1	-3%	-1%	1%	-17%	-18%	-31*
Cc1ccccc1OCCOc1ccccc1C=C(C#N)C#N	nt	3%	0%	nt	nt	1
Nc1cc2nsnc2cc1Br	?	6%	nt	4.5µM*	?	-32*
S=C(Nc1ccccc1)Nn1cnnc1	-17%	2%	0%	-3%	19µM*	1
C=CCOc1ccc(CN(C)C(=O)CN2C(=O)c3ccccc3C2=O)cc1	5%	-3%	4%	-28%	-7%	0
CCC(CC)c1nnc(NC(=O)CCc2ccccc2)s1	-3%	-5%	3%	-16%	-14%	1
C/C(=N\NC(=O)c1cccc(S(=O)(=O)Nc2ccccc2Cl)c1)c1ccc(-n2ccnc2)cc1	1%	-2%	-4%	-1%	-13%	11
Cc1ccc(/C=C2\SC(N3CCCCC3)=NC2=O)cc1	?	3%	-2%	-3%	24µM*	0
Cc1ccc(C)c(S(=O)(=O)N2CCN(C(=O)/C=C/c3ccco3)CC2)c1	89µM*	22µM*	nt	?	?	nt
CCOc1ccccc1CN1CCC(N2CCOCC2)CC1	-23%	2%	-2%	2%	38µM*	0
O=C1c2ccccc2C(=O)N1Nc1ccccc1	-9%	0%	-1%	1%	-17%	-3
Nc1ccc(CCn2ccnc2)cc1	-11%	3%	0%	-22%	3%	1
CCN1CCN(C(c2cccs2)C(C)NC(=O)c2c(F)cccc2F)CC1 (stereo unspecified)	-7%	-1%	-4%	-5%	-9%	2
Cc1ccc2oc(=O)n(CC(=O)O)c2c1	-26%	1%	1%	-11%	27µM*	1
C/C(=N/NS(=O)(=O)c1cccc([N+](=O)[O-])c1)c1ccncc1	28µM*	0%	-2%	-18%	3µM*	nt
COc1cc2nc(N3CCN(C(=O)C4CCCO4)CC3)nc(N)c2cc1OC (stereo unspecified)	nt	3%	6%	-8%	-15%	-50*!
Cc1ccc(S(=O)(=O)N/N=C2\C(=O)C3(C)CCC2C3(C)C)cc1 (stereo unspecified)	3%	1%	0%	-3%	-2%	-2
